The binders below were run against AgAbp1 (assay: SPOT peptide array binding signal intensity (averaged, normalized) (arbitrary units (background-subtracted, floor 0; scale differs between SH3 domains)); higher = stronger binding of the SH3 domain to the peptide).
Summary of the method: (§1)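 Four yeast species supplied the SH3 domains, which were expressed as GST fusions in E. coli BL21(DE3) and purified on glutathione Sepharose. Incubation with cellulose membranes carrying synthetic 15-mer peptides, cysteines exchanged for serines, ran overnight at 4°C at 10 μg/ml in TBS-based blocking buffer. Binding signal is reported as normalized, background-subtracted spot intensity averaged over replicates, in arbitrary units not shared between domains.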

**Q.** How did the “SPOT peptide array binding signal intensity” value turn out when EAEEAAPQLPSRSSA was run?
**A.** Its value is 7.

The binders below were run against AgBbc1 in the same assay as above.
Summary of the method: as §1

**Q.** Which “SPOT peptide array binding signal intensity” value does the source give for EAEEAAPQLPSRSSA here?
**A.** Its value is at most 0.

These binders were tested against AgBem1-D1 in the same assay as above.
Summary of the method: as §1

**Q.** How did the “SPOT peptide array binding signal intensity” value turn out when EAEEAAPQLPSRSSA was run?
**A.** The value was at most 0.

What follows are binders tested against AgBzz1-D1 in the same assay as above.
Summary of the method: as §1

**Q.** With EAEEAAPQLPSRSSA as the binder, how does the “SPOT peptide array binding signal intensity” value read?
**A.** Its value is 8.5.

These binders were tested against AgBzz1-D2 in the same assay as above.
Summary of the method: as §1

**Q.** With EAEEAAPQLPSRSSA as the binder, how does the “SPOT peptide array binding signal intensity” value read?
**A.** Its value is 8.5.

The binders below were run against AgCyk3 in the same assay as above.
Summary of the method: as §1

**Q.** EAEEAAPQLPSRSSA was tested. Which “SPOT peptide array binding signal intensity” value did it give?
**A.** The value was at most 0.

The binders below were run against AgFus1 in the same assay as above.
Summary of the method: as §1

**Q.** Which “SPOT peptide array binding signal intensity” value does the source give for EAEEAAPQLPSRSSA here?
**A.** The value was 8.

Each binder was assayed against AgHof1 in the same assay as above.
Summary of the method: as §1

**Q.** Which “SPOT peptide array binding signal intensity” value does the source give for EAEEAAPQLPSRSSA here?
**A.** The value was 0.5.

Each binder was assayed against AgHse1 in the same assay as above.
Summary of the method: as §1

**Q.** Which “SPOT peptide array binding signal intensity” value does the source give for EAEEAAPQLPSRSSA here?
**A.** The value was 3.5.

Each binder was assayed against AgLsb1 in the same assay as above.
Summary of the method: as §1

**Q.** Which “SPOT peptide array binding signal intensity” value does the source give for EAEEAAPQLPSRSSA here?
**A.** The value was 16.

What follows are binders tested against AgLsb4 in the same assay as above.
Summary of the method: as §1

**Q.** How did the “SPOT peptide array binding signal intensity” value turn out when EAEEAAPQLPSRSSA was run?
**A.** The value was 3510.

The binders below were run against AgMyo5 in the same assay as above.
Summary of the method: as §1

**Q.** Which “SPOT peptide array binding signal intensity” value does the source give for EAEEAAPQLPSRSSA here?
**A.** Its value is at most 0.

Each binder was assayed against AgNbp2 in the same assay as above.
Summary of the method: as §1

**Q.** With EAEEAAPQLPSRSSA as the binder, how does the “SPOT peptide array binding signal intensity” value read?
**A.** Its value is at most 0.

What follows are binders tested against AgRvs167 in the same assay as above.
Summary of the method: as §1

**Q.** EAEEAAPQLPSRSSA was tested. Which “SPOT peptide array binding signal intensity” value did it give?
**A.** Its value is 11.3.

The binders below were run against AgSho1 in the same assay as above.
Summary of the method: as §1

**Q.** With EAEEAAPQLPSRSSA as the binder, how does the “SPOT peptide array binding signal intensity” value read?
**A.** The value was at most 0.

Each binder was assayed against AgSla1-D1-D2 in the same assay as above.
Summary of the method: as §1

**Q.** With EAEEAAPQLPSRSSA as the binder, how does the “SPOT peptide array binding signal intensity” value read?
**A.** Its value is at most 0.

Each binder was assayed against AgSla1-D3 in the same assay as above.
Summary of the method: as §1

**Q.** How did the “SPOT peptide array binding signal intensity” value turn out when EAEEAAPQLPSRSSA was run?
**A.** The value was 2.

These binders were tested against CaAbp1-D1 in the same assay as above.
Summary of the method: as §1

**Q.** EAEEAAPQLPSRSSA was tested. Which “SPOT peptide array binding signal intensity” value did it give?
**A.** Its value is at most 0.

These binders were tested against CaAbp1-D2 in the same assay as above.
Summary of the method: as §1

**Q.** How did the “SPOT peptide array binding signal intensity” value turn out when EAEEAAPQLPSRSSA was run?
**A.** The value was at most 0.

What follows are binders tested against CaBbc1 in the same assay as above.
Summary of the method: as §1

**Q.** Which “SPOT peptide array binding signal intensity” value does the source give for EAEEAAPQLPSRSSA here?
**A.** Its value is at most 0.

What follows are binders tested against CaBem1-D1 in the same assay as above.
Summary of the method: as §1

**Q.** For EAEEAAPQLPSRSSA, which “SPOT peptide array binding signal intensity” value is on record?
**A.** The value was at most 0.

Each binder was assayed against CaBzz1-D1 in the same assay as above.
Summary of the method: as §1

**Q.** For EAEEAAPQLPSRSSA, which “SPOT peptide array binding signal intensity” value is on record?
**A.** Its value is 1.

Each binder was assayed against CaBzz1-D2 in the same assay as above.
Summary of the method: as §1

**Q.** For EAEEAAPQLPSRSSA, which “SPOT peptide array binding signal intensity” value is on record?
**A.** Its value is 3.25.

Each binder was assayed against CaCyk3 in the same assay as above.
Summary of the method: as §1

**Q.** Which “SPOT peptide array binding signal intensity” value does the source give for EAEEAAPQLPSRSSA here?
**A.** Its value is at most 0.

What follows are binders tested against CaFus1 in the same assay as above.
Summary of the method: as §1

**Q.** EAEEAAPQLPSRSSA was tested. Which “SPOT peptide array binding signal intensity” value did it give?
**A.** Its value is 5.

What follows are binders tested against CaHof1 in the same assay as above.
Summary of the method: as §1

**Q.** EAEEAAPQLPSRSSA was tested. Which “SPOT peptide array binding signal intensity” value did it give?
**A.** Its value is 0.25.

Each binder was assayed against CaHse1 in the same assay as above.
Summary of the method: as §1

**Q.** For EAEEAAPQLPSRSSA, which “SPOT peptide array binding signal intensity” value is on record?
**A.** The value was 6.75.

These binders were tested against CaLsb1 in the same assay as above.
Summary of the method: as §1

**Q.** With EAEEAAPQLPSRSSA as the binder, how does the “SPOT peptide array binding signal intensity” value read?
**A.** The value was 1.75.

What follows are binders tested against CaLsb4 in the same assay as above.
Summary of the method: as §1

**Q.** EAEEAAPQLPSRSSA was tested. Which “SPOT peptide array binding signal intensity” value did it give?
**A.** The value was 6000.

Each binder was assayed against CaMyo5 in the same assay as above.
Summary of the method: as §1

**Q.** Which “SPOT peptide array binding signal intensity” value does the source give for EAEEAAPQLPSRSSA here?
**A.** The value was 1.

Source: the supplement of paper PMC4466140
